Data from PubChem BioAssay.
Activity calls are given as the source filed them. Unless noted, how the calls were made is not given here.

Legend:
[1] = compounds binding Alexa647 anti-His antibody – biochemical, small-molecule microarray, 635 nm fluorescence, artefact control for SMM control protein annotation, primary screen (AID 1128); details: higher = more signal;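 further: score merges feature fluorescence with signal-to-noise for each printed compound spot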
[2] = test system: Human papillomavirus type 1a E7 protein (residues 1-88); assay: HPV1a E7 small-molecule binders, primary screen, biochemical, small-molecule microarray, residues 1-88, 635 nm (AID 1129); details: small-molecule microarray binding, fluorescence 635 nm; higher = more signal
[3] = molecular target: Focal adhesion kinase 1 (Homo sapiens) (UniProt Q05397); assay: PTK2 protein binding on printed compound slides – biochemical, small-molecule microarray, 635/667 nm fluorescence, BSA, DTT, primary screen (AID 1130); details: 635 nm fluorescence, higher = more signal;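 further: composite of spot emission at 667 nm and signal to noise over triplicate slides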
[4] = test system: Fibrinogen (Alexa647-labelled); assay: Alexa647-fibrinogen binding to printed small molecules – biochemical, small-molecule microarray, 635/667 nm fluorescence, artefact control for SMM control-protein annotation, profiling panel (AID 1131); details: fibrinogen-A647 binding fluorescence, higher = more signal;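 further: z-score merges 667 nm fluorescence with per-spot signal-to-noise over triplicate slides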
[5] = molecular target: Follistatin (Homo sapiens) (UniProt P19883); assay: FST protein binding to printed compounds – biochemical, small-molecule microarray, 635/667 nm fluorescence, primary screen (AID 1132); details: 635 nm fluorescence, higher = more signal
[6] = molecular target: Fibroblast growth factor 2 (Homo sapiens) (UniProt P09038); assay: basic fibroblast growth factor binding to printed compounds – biochemical, small-molecule microarray, 635/667 nm fluorescence, primary screen (AID 1133); details: FGF2, fluorescence 635/667, higher = more signal
[7] = JC-1 mitochondrial potential readout, lung cancer cells – cell-based, A549, JC-1 fluorescence, basal, 24 h, 100 nL, profiling panel (AID 1138); details: higher = more signal;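 further: A549 lung adenocarcinoma cells under basal conditions with no added stimulus; test concentration not given here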
Lefty1 = Lefty1 protein binding to printed compounds – biochemical, small-molecule microarray, 635/667 nm fluorescence, primary screen (AID 1139); details: fluorescence 635/667, higher = more signal
[8] = test system: wheat germ agglutinin (Triticum aestivum), Alexa647-labelled; assay: Alexa647-WGA lectin binding to printed small molecules – biochemical, small-molecule microarray, 635/667 nm fluorescence, artefact control for SMM control-protein annotation, profiling panel (AID 1140); details: WGA-A647 binding, 635 nm fluorescence, higher = more signal;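 further: score merges 667 nm feature emission with signal to noise over triplicate slides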
[9] = molecular target: Luciferin 4-monooxygenase (Photinus pyralis) (UniProt P08659); assay: inhibition of purified Photinus pyralis luciferase – biochemical, luminescence, purified enzyme, 2006 set, primary screen (AID 1141); details: purified firefly luciferase, SteadyGlo luminescence, 30 min; higher = more signal, called active from +8 up or from −8 down;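 further: cell-free assay with purified firefly luciferase at 100 ng per well in PBS; test concentration not given here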
[10] = test system: Wnt5a (protein binding on small-molecule microarray); assay: small molecules binding Wnt5a protein – biophysical, small-molecule microarray, 635/667 nm fluorescence, primary screen (AID 1142); details: 635 nm fluorescence, higher = more signal;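 further: fluorescence read at 667 nm with signal to noise per printed feature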
[11] = ATP-based viability of Huh7 replicon cells – cell-based, CellTiter-Glo luminescence, basal, 48 h, cytotoxicity control for HCV replication inhibitor project, primary screen (AID 1143); details: higher = more signal, called active from +8 up or from −8 down;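 further: Huh7 hepatoma cells carrying a hepatitis C replication reporter with no stimulus; test concentration not given here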
[12] = Pseudomonas biofilm growth suppression – PAO1 strain, BacTiter-Glo luminescence, LB-PBS, primary screen (AID 1144); details: P. aeruginosa PAO1 biofilm, 12 h, higher = more signal
[13] = basal CRE-LacZ reporter activity in PC12 – cell-based, unstimulated, primary screen (AID 1145); details: no forskolin, luminescence, 4.5 h, higher = more signal, called active from +8 up or from −8 down
[14] = forskolin-driven CRE-LacZ activity in PC12 – cell-based, CRE-LacZ reporter, forskolin-stimulated, primary screen (AID 1146); details: luminescence, 4.5 h, higher = more signal, called active from +8 up or from −8 down;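 further: PC12 cells with 6xCRE LacZ reporter stimulated by forskolin 10 µM; beta-galactosidase reporter signal reflecting CREB driven transcription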
[15] = molecular target: Streptavidin (Streptomyces avidinii) (UniProt P22629); assay: compounds binding control protein streptavidin – biophysical, small-molecule microarray, 635/667 nm fluorescence, artefact control for SMM compound annotation, primary screen (AID 1147); details: higher = more signal;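 further: signal reflects streptavidin binding to arrayed compounds as a control protein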
[16] = probe aInhba binding on compound microarray – biochemical, small-molecule microarray, 635/667 nm fluorescence, primary screen (AID 1148); details: higher = more signal;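 further: score merges 667nm spot fluorescence with signal-to-noise for antibody binding to printed compounds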
Torsin-1A (Homo sapiens) [17] = molecular target: Torsin-1A (Homo sapiens) (UniProt O14656); assay: TOR1A wild-type binding on microarray – cell lysate, small-molecule microarray, lysate, 635/667 nm, primary screen (AID 1149); details: COS7 hTOR1A-WT lysate, 635 nm fluorescence, higher = more signal
Torsin-1A (Homo sapiens) [18] = molecular target: Torsin-1A (Homo sapiens) (UniProt O14656); assay: torsin A mutant lysate binding on microarrays – cell lysate, small-molecule microarray, COS7 lysate, 635/667 nm fluorescence, primary screen (AID 1150); details: COS7 hTOR1A mutant lysate, 635 nm fluorescence, higher = more signal;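 further: score pools 667 nm emission and signal to noise measuring lysate protein binding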
[19] = test system: Sonic hedgehog protein (Shh); assay: Sonic hedgehog microarray binding compounds – biochemical, small-molecule microarray, 635/667 nm fluorescence, primary screen (AID 1151); details: 635 nm fluorescence, higher = more signal;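 further: Shh protein binding to compounds spotted on small-molecule microarray slides; score combines spot fluorescence intensity with signal-to-noise across triplicate slides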

Sequence of Torsin-1A (Homo sapiens) (O14656 whole entry, looked up): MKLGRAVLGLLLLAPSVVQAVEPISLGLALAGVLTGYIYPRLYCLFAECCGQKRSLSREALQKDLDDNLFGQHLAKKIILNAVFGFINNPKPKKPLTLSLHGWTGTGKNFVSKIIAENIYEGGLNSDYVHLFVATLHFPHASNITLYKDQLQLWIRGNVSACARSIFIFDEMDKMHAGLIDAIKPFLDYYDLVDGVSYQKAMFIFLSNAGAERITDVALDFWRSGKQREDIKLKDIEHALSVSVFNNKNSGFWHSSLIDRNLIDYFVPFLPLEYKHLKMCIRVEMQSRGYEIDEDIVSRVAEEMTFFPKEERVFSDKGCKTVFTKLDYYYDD
Sequence of Follistatin (Homo sapiens) (P19883 whole entry, looked up): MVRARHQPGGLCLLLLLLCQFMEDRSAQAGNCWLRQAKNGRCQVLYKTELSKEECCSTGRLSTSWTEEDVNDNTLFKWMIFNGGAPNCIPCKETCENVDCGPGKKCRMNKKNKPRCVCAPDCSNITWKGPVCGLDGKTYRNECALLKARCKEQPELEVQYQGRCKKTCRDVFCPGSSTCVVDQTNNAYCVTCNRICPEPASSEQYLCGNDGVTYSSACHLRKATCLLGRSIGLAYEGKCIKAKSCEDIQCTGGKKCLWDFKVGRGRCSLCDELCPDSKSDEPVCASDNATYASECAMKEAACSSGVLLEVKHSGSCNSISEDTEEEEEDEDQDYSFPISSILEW
Sequence of Focal adhesion kinase 1 (Homo sapiens) (Q05397 whole entry, looked up): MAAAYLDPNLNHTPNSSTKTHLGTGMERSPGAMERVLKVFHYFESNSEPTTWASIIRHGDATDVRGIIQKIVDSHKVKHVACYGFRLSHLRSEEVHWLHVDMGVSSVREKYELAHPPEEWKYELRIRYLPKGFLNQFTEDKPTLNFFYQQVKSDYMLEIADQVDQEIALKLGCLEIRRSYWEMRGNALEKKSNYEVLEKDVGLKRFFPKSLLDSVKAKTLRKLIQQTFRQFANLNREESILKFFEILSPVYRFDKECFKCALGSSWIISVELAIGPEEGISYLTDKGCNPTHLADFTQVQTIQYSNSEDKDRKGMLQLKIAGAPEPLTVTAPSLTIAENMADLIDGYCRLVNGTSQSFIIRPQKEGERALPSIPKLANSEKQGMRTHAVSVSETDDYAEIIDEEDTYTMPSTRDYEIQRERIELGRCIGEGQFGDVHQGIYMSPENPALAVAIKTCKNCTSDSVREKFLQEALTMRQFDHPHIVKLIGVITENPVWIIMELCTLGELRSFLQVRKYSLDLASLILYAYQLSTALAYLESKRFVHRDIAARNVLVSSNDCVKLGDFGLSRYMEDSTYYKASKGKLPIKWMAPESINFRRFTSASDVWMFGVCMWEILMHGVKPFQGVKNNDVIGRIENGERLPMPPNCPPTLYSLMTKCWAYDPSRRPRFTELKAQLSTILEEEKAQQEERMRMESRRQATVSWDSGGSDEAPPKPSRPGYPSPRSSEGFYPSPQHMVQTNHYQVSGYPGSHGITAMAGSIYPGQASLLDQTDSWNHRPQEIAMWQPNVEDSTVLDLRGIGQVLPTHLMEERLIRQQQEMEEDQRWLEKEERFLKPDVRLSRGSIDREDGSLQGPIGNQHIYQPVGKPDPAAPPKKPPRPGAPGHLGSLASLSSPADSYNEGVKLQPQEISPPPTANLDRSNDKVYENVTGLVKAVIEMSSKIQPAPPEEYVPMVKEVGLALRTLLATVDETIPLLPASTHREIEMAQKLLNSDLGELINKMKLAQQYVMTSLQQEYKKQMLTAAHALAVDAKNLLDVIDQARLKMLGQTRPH
Sequence of Streptavidin (Streptomyces avidinii) (P22629 whole entry, looked up): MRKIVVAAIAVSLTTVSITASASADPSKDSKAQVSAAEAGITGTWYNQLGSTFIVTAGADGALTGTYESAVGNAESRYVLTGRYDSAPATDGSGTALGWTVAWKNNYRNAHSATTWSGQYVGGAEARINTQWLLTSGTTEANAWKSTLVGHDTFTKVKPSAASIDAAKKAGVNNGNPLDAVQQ
Sequence of Luciferin 4-monooxygenase (Photinus pyralis) (P08659 whole entry, looked up): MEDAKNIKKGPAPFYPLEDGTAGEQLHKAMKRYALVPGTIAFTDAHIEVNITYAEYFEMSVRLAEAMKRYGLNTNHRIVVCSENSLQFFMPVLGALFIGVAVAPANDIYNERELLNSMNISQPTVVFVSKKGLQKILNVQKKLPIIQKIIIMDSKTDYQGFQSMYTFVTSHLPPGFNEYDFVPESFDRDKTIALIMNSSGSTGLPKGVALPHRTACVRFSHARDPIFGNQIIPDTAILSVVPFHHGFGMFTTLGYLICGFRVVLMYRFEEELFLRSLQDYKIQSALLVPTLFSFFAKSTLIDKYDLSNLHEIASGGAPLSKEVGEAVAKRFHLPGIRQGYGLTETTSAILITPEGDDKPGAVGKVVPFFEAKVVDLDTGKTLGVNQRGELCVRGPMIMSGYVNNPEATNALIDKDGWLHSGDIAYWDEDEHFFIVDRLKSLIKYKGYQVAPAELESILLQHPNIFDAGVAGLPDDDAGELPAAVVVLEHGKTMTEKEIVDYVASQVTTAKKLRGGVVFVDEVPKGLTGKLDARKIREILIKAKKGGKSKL
Sequence of Fibroblast growth factor 2 (Homo sapiens) (P09038 whole entry, looked up): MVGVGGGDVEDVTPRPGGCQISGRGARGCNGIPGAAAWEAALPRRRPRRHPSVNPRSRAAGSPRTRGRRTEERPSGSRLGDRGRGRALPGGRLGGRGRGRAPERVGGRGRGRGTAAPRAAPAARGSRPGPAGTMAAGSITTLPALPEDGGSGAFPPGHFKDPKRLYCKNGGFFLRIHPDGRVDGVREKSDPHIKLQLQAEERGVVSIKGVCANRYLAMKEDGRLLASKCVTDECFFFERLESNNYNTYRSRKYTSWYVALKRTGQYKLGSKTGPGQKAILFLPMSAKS

Structure (SMILES) | composite z-score [1] | composite z-score [2] | composite z-score [3] | composite z-score [4] | composite z-score [5] | composite z-score [6] | z-score [7] | composite z-score (Lefty1) | composite z-score [8] | z-score [9] | composite z-score [10] | z-score [11] | z-score [12] | z-score [13] | z-score [14] | composite z-score [15] | composite z-score [16] | composite z-score (Torsin-1A (Homo sapiens) [17]) | composite z-score (Torsin-1A (Homo sapiens) [18]) | composite z-score [19]
CN(C)C(=O)[C@@]1(Cc2ccccc2)N=C(c2ccc(OCCCO)cc2)O[C@H]1c1ccccc1CN=[N+]=[N-] | 3.27 | 1.25 | 0.254 | 1.02 | 1.37 | 1.18 | 1.97 | 0.485 | 1.25 | -0.088 (inactive) | 1.45 | -2.26 (inactive) | 0.456 (inactive) | 0.974 (inactive) | -0.55 (inactive) | 1.5 | 0.696 | 0.526 | 1.79 | -0.122
CC(=O)OC[C@H]1O[C@@H](ON=C(C)CCN2CCc3nc(-c4ccccc4)c(-c4ccccc4)cc3C2)[C@H](OC(C)=O)[C@@H](OC(C)=O)[C@@H]1OC(C)=O | -0.116 | 1.11 | 0.276 | 0.867 | 0.992 | 1.19 | 1.13 | 0.699 | 0.491 | 0.93 (inactive) | 0.344 | -0.228 (inactive) | 0.305 (inactive) | 1.41 (inactive) | 0.0789 (inactive) | 0.65 | 0.134 | 0.054 | 0.257 | 1.12
O=C1[C@H]2[C@H]3[C@H](O)[C@H](O)CC(=NO[C@@H]4O[C@H](CO)[C@@H](O)[C@H](O)[C@H]4O)[C@H]3CC[C@H]2C(=O)N1C1CCCCC1 | 0.648 | 1.16 | 0.84 | 0.402 | -0.384 | -0.0148 | -0.0288 | 0.625 | 0.183 | 0.23 (inactive) | -0.0314 | 0.582 (inactive) | 0.423 (inactive) | -0.0175 (inactive) | 0.234 (inactive) | -0.534 | -0.0313 | 1.03 | 0.843 | 0.61
O=C1O[C@@H](c2ccccc2)[C@@H](c2ccccc2)N2[C@@H](c3ccc(OCCO)cc3)[C@]3(C(=O)Nc4ccccc43)[C@@H](C(=O)N3CCN(c4ncccn4)CC3)[C@H]12 | 1.08 | 1.18 | 0.687 | 0.489 | 1.28 | 1.17 | -0.473 | 1.19 | 0.929 | -1.4 (inactive) | 0.22 | -0.704 (inactive) | 0.349 (inactive) | 0.865 (inactive) | 3.05 (inactive) | 0.557 | 0.175 | 0.403 | 0.94 | 1.14
COC(=O)[C@@]1(Cc2ccc(F)cc2)[C@@H]2C(=CC(=O)[C@H]2CC(=O)C(=O)N(C)C)CN1C(=O)c1ccccc1 | 2.36 | 1.26 | 1.09 | 0.981 | 0.635 | -0.54 | 0.589 | -0.421 | 0.847 | 1.24 (inactive) | 0.392 | -3.59 (inactive) | 0.504 (inactive) | -0.179 (inactive) | -0.196 (inactive) | 1.7 | 0.38 | -0.441 | 0.283 | -0.367
